# In PubChem BioAssay AID778 (Sanford-Burnham Center for Chemical Genomics, 2007):
# In all, about 96,000 compounds went through this assay and about 20,000 (21%) were called active.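 Rule for the calls: active = CYP2C19 inhibition above a set limit at 5 µM in the primary screen (cut at about 50% in these data); inactive = the rest.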 A selection follows.
# Molecular target: Cytochrome P450 2C19 (Homo sapiens) (UniProt P33261)
# Experiment: blockers of cytochrome P450 2C19 activity – biochemical, luminescence, ADME assay, primary screen (AID 778);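 note: plate controls were negative control wells for no effect and 2.5 mM tranylcypromine positive control for full effect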
# Settings: CYP2C19 Supersomes, luciferin-H EGE luminescence, 30 min; at 5 µM; stronger effect = higher value
# Cytochrome P450 2C19 (Homo sapiens), sequence (P33261 whole entry, looked up): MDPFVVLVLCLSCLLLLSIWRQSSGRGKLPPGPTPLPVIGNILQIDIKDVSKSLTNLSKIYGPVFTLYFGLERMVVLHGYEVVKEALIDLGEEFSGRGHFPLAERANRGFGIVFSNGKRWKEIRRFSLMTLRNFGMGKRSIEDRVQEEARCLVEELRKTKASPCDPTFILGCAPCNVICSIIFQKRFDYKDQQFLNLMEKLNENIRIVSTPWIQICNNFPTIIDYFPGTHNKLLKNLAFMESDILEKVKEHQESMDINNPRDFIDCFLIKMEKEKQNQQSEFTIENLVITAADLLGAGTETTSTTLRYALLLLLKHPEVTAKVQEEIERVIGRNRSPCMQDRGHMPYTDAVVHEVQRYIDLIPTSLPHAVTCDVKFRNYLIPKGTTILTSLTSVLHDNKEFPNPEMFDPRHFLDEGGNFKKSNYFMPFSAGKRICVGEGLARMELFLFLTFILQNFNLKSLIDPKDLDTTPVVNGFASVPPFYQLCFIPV
row,Compound,inhibition
1,CC(=O)Nc1ccc(NC(=O)CN2CCCC(C)C2)c(Cl)c1 (configuration not stated),19.8% (inactive)
2,COC(=O)c1ccccc1NC(=O)c1ccccc1NS(C)(=O)=O,62.7% (active)
3,Cc1cccc(OCc2nnc(SCc3nc4cc(C(F)(F)F)ccc4c(=O)[nH]3)o2)c1,54% (active)
4,COC(=O)CNC(c1ccccc1Cl)c1cc(Br)ccc1NC(=O)CCN1CCOCC1 (configuration not stated),-3.3% (inactive)
5,O=C(O)CSCNC(=O)CC12CC3CC(CC(C3)C1)C2,11.3% (inactive)
6,Cc1ccc2nc(NC(=O)C3CCN(S(=O)(=O)c4ccc5c(c4)oc(=O)n5C)CC3)sc2c1,6.1% (inactive)
7,COc1c(C)cccc1C(=O)Nc1cc(Cl)ccc1N1CCOCC1,20.6% (inactive)
8,O=C(Nc1ccc2oc(-c3ccc4ccccc4c3)nc2c1)c1cccs1,-16.3% (inactive)
9,CC(C)Oc1ccc(C2NC(=O)NC2=O)cc1 (configuration not stated),-16.7% (inactive)
10,CCOc1ccc(C(=O)Nc2ccncc2)cc1,97.9% (active)
11,C=CCSc1nc2c(c(=O)[nH]1)C(C(C)C)C(C#N)=C(N)O2 (configuration not stated),-15.8% (inactive)
12,CC(=O)c1cccc(S(=O)(=O)N2CCC(n3nnc4cc(F)ccc43)CC2)c1,43.1% (inactive)
13,CCn1c(C)nc2cc(C(=O)NNS(=O)(=O)c3ccc(C)cc3C)ccc21,1.5% (inactive)
14,Cc1ccc(C(CC(=O)O)Nc2nc(N3CCCCC3)nc(N3CCCCC3)n2)cc1 (configuration not stated),11.1% (inactive)
15,NC(=NC(=O)c1ccccc1)N1CCOCC1,12% (inactive)
16,O=C(NNS(=O)(=O)c1ccc(Cl)cc1)C1CCN(Cc2ccccc2)CC1,6% (inactive)
17,FC(F)(F)c1cc(-c2cccs2)nc(NCc2ccco2)n1,20.5% (inactive)
18,CCCS(=O)(=O)N1CCN(C(=O)c2cccs2)CC1,11% (inactive)
19,CSc1cc(C)n(-c2ccccc2C)c(=S)c1C(C)=O,-14.7% (inactive)
20,FC(F)(F)c1nnc2sc(-c3ccco3)nn12,10.3% (inactive)
21,Cc1ccccc1C(=O)NCCN=C1NS(=O)(=O)c2ccccc21,11.7% (inactive)
22,O=C(Nc1nn(Cc2ccccc2F)cc1Br)c1cccs1,57.4% (active)
23,CSc1sc(C)cc1C1C(C#N)=C(N)N(c2cccnc2)C2=C1C(=O)CCC2 (configuration not stated),29.4% (inactive)
24,N#CC1=C(N)OC2=C(C(=O)CCC2)C1C1CC=CCC1 (configuration not stated),61.1% (active)
25,O=C(Nc1ccccc1)Nc1ccccc1C(=O)NCc1ccco1,79.3% (active)
26,Cc1nc(C)c(C(=O)N(c2ccc(C)c(C)c2)C(C(=O)NCc2ccco2)c2ccccc2)s1 (configuration not stated),7.8% (inactive)
27,CN=C1SC(C(=O)O)CC(=O)N1C (configuration not stated),-3.4% (inactive)
